Assay outcomes: PubChem BioAssay, National Center for Advancing Translational Sciences (NCATS)
This is one part of a sample in which hits are shown more often than they occur.
RE007 growth inh: less growth of the S. pombe RE007 Vpr strain; 360,000 compounds, 0.21% hits; S. pombe RE007 Vpr strain, BacTiter-Glo ATP luminescence, 24 h; AID 651644; Potency, µM (highest dose often 92.2 µM), usual class: inhibitors; active = well fitted falling curve with a large enough effect; inconclusive = small, poorly fitted or top-dose-only effect; inactive = no such curve, though single readings can be large or run the other way; note: nearly all actives have a fitted effect of over 50% in size
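Fission yeast strain RE007, carrying one chromosomally integrated HIV-1 vpr copy, was seeded at OD 0.01 in PMG+AL medium with 23 nL pinned compound. After 24 h at 30 °C and 99% humidity, viability was read by BacTiter-Glo luminescence.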
LmPK inh: blocks Leishmania mexicana pyruvate kinase activity | Q27686 | purified LmPK, Kinase-Glo ATP luminescence, 1 h | Potency, µM (highest dose often 57.5 µM), usual class: inhibitors | 290,000 compounds, 0.37% hits
Target sequence (Q27686 whole entry, looked up): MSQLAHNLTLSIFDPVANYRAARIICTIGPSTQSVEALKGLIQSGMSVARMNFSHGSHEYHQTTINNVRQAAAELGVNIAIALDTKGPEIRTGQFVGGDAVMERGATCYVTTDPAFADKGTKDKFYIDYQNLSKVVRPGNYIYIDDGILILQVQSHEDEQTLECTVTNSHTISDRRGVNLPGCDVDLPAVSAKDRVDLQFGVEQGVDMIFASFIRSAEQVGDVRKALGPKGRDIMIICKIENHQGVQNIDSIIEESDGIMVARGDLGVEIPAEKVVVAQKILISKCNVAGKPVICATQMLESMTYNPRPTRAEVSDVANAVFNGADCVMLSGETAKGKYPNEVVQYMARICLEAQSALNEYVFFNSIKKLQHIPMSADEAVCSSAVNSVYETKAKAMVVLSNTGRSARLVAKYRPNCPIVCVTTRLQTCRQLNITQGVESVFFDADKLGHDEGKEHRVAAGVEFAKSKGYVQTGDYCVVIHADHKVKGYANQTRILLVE
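Purified LmPK (0.1 nM) converted ADP (0.1 mM) to ATP with PEP (0.5 mM) in imidazole buffer pH 7.2 with KCl and MgCl2, 1 h at room temperature. ATP was read by Kinase-Glo luminescence; data normalized to uninhibited and no-enzyme controls.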
FBPA Giardia inh: inhibitors of Giardia lamblia fructose-1,6-bisphosphate aldolase; AID 2451; Potency, µM (series often up to 59.6 µM), actives largely listed as inhibitors; 290,000 compounds, 0.71% hits; purified Giardia FBPA; note: nearly all actives have a fitted effect of over 55% in size
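40 nM FBPA preincubated 10 min at RT with compound (up to 57.5 uM final), then substrate plus GAPDH/TPI/NAD/arsenate coupling and diaphorase/resazurin added. Fluorescence read after 20 min at RT, 525/598 nm.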
Shiga toxin inh: Shiga toxin inhibition. Vero cells, Shiga toxin protein synthesis inhibition reporter. inhibition, % at 38.7 µM. 290,000 compounds, 9.2% hits. AID 2315; in the data active = inhibition mostly above about 28%, no sharp cut-off; inactive = mostly below about 43%
CHX counter: counter-screen for Shiga toxin inhibitors: cycloheximide protein synthesis inhibition | cell reporter, cycloheximide protein synthesis inhibition counterscreen | max response, % | AID 2314 | 300,000 compounds, 12% hits; in the data active = max response mostly above about 13%, no sharp cut-off; inactive = mostly below about 14%; note: read at 38.3 µM for the half of the compounds with a filed dose
TbPYK inhibitor: T. brucei pyruvate kinase inhibition; Q57TT1; TbPYK enzyme, Kinase-Glo Plus ATP luminescence, 45 min; Potency, µM (titrated, usually from 76.8 µM), actives largely listed as inhibitors; 410,000 compounds, 0.12% hits; AID 624173; note: nearly all actives have a fitted effect of over 50% in size
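TbPYK + substrate in 50 mM TEA pH 7.2, 100 mM KCl, 10 mM MgCl2, 0.05% BSA, 0.01% Tween-20; cpd pinned; ADP 130 uM final; 45 min RT; Kinase-Glo Plus 10 min; luminescence endpoint.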
A number is an active result; n = inactive; u = inconclusive; x = no result shown; + = active, no number. Unless noted, calls come from the whole dose curve; as a rule, active = well fitted curve in the direction sought with a large enough effect; inconclusive = small, poorly fitted or top-dose-only effect, or another doubt; inactive = no such curve, though single readings can be large; an effect the other way counts as inactive or inconclusive.

SMILES	RE007 growth inh	LmPK inh	FBPA Giardia inh	Shiga toxin inh	CHX counter	TbPYK inhibitor
COC(=O)C(C)Oc1ccc(-c2nccc(-c3ccccn3)n2)cc1 (configuration not stated)	n	n	n	n	16	n
CCN1CCN(c2cc(C)c3cc(NC(=O)CCC(=O)N4CCN(c5ccccc5)CC4)ccc3n2)CC1	n	n	n	n	n	n
COc1ccc(OCc2cc(C(=O)NC(C)Cc3ccccn3)no2)c(Cl)c1 (configuration not stated)	n	n	x	37	35	n
O=C(N/N=C/c1cccc([N+](=O)[O-])c1)c1cnccn1	n	n	n	+	n	n
Cc1ccc(OCCNC(=O)CCNC(=O)c2ccc(Cl)cc2)cc1	n	x	x	x	x	n
CN(C1CCCCC1)S(=O)(=O)c1ccc(F)c(C(=O)Nc2ccc(C(F)(F)F)cc2)c1	x	x	x	x	x	n
CCCc1c(C(=O)N/N=C(/C)c2ccncc2)nnn1-c1nonc1N	n	n	n	n	n	n
O=C(CCC(=O)Nc1ccc(Br)cc1)N/N=C/c1ccccc1O	n	n	n	n	21	n
Cc1ccc(NC(=O)CSc2nnc3ccccn23)c(Cl)c1	n	x	x	x	x	n
CCCCN1C(=O)C2(NNc3ccccc3O2)c2ccccc21 (configuration not stated)	u	n	u	62.4	46.8	n
O=C(c1cc2cc(Cl)ccc2[nH]1)N1CCCCC1	n	n	n	n	25	n
Fc1ccc(/C=N/Nc2nn[nH]n2)cc1	n	n	u	n	n	n
CC(=O)c1sccc1NC(=O)c1ccccc1C(=O)O	n	n	n	n	n	n
O=C(OCc1cn([C@@H]2CN(Cc3cccs3)[C@@H](c3ccc(Cl)cc3)C[C@H]2O)nn1)c1ccccc1	n	x	x	x	x	n
O=C(/C=C/c1ccccc1)NC1CC2CCC1C2 (configuration not stated)	n	n	n	106.1	44.8	n
COc1cc2ccccc2cc1C(=O)Nc1ccc(C)cn1	n	n	n	102	48	n
COc1ccc(NC(=O)CCS(=O)(=O)c2cc(Br)cc3c2N(C(C)=O)CC3)c(OC)c1	x	x	x	x	x	n
Clc1cc(NCc2cccs2)ccc1N1CCOCC1	n	n	u	57	46	n
COc1ccc(Nc2oc(-c3ccccc3F)nc2C#N)cc1	n	n	n	47.2	33.6	n
Nc1c(C(=O)c2ccc(Cl)cc2)oc2ccccc12	n	n	n	65	32	n
Cc1ccc2nc(SC(Cc3cc(Cl)ccc3Cl)C(=O)O)[nH]c2c1 (configuration not stated)	x	x	x	x	x	n
CN1CCN(C(=S)SCc2nc(N)nc(Nc3ccc(F)cc3)n2)CC1	n	n	n	n	18.6	n
O=C(CSc1ccccn1)Nc1ccccc1F	n	n	n	n	n	n
COc1ccccc1N1CCN(C(=O)c2ccc3c(c2)NC(=O)C(CSCc2ccccc2C)N3)CC1 (configuration not stated)	x	n	n	n	n	x
Cc1ccc(NC(=O)Nc2ccon2)cc1	n	n	n	66.3	40.1	n
SMILES	RE007 growth inh	LmPK inh	FBPA Giardia inh	Shiga toxin inh	CHX counter	TbPYK inhibitor
CC(=O)Nc1ccc2c(c1)CCCC2=O	n	n	n	n	16	n
Cc1c(C(=O)N2CCN(c3ccccn3)CC2)oc2ccccc12	n	n	n	67	20	n
O=C1CC(N2CCSCC2)C(=O)N1c1ccc(F)cc1 (configuration not stated)	25µM	n	n	n	n	n
Cc1cc(NC(=O)COC(=O)c2n[nH]c3ccccc23)no1	n	n	n	n	19.6	n
CCOc1cc(/C=C(\CC(=O)O)c2nc3ccccc3s2)ccc1OC	n	n	n	n	n	n
Oc1ccccc1CNc1ccc2c(c1)OCCO2	n	n	n	67	41	n
N=Cc1c(O)n(-c2ccc(C34CC5CC(CC(C5)C3)C4)cc2)c(=O)[nH]c1=O	n	n	n	27	48	n
Cc1c(Cl)cccc1NC(=O)CSc1ncccc1C(=O)Oc1ccccc1Cl	x	x	x	x	x	n
COC(=O)Cn1c(=NC(=O)c2nc3ccccc3s2)sc2cc(S(C)(=O)=O)ccc21	x	n	n	n	17	x
Nc1nc(NCc2c(F)cccc2Cl)nn1-c1ccccc1	n	n	n	56	25	n
CN1CCN(C(=O)/C=C\c2ccc(Cl)cc2)CC1	n	n	n	n	n	n
CCOc1ccc(C(=O)NCC(c2cccs2)N(C)C)cc1 (configuration not stated)	n	n	n	28	35	n
Oc1c(Br)cc(/C=N/Nc2ccc(Cl)nn2)cc1Br	n	n	n	n	n	n
Oc1ccccc1CNc1cnc2ccccc2c1	n	n	n	32	31	n
CC(C)CCCC(C)C1CC(=O)C2=C3CCC4CC(O)CCC4(C)C3CCC21C (configuration not stated)	x	x	x	x	x	n
COc1cc(/C=C2\N=C3CCCCCN3C2=O)ccc1O	n	n	n	114.2	30.3	n
CCOC(=O)c1ccc(N2C(=O)CC(N3CCC(O)(c4ccc(Cl)cc4)CC3)C2=O)cc1 (configuration not stated)	u	n	n	n	n	n
CCOC(=O)c1cnc2ccc(Cl)cc2c1NCCN(C)C	n	n	u	n	26	n
COc1ccc(CC(=O)Nc2ccccc2C(=O)NCCc2ccccc2)cc1	n	n	n	47.9	29.6	n
O=C(CCC(=O)c1cccs1)c1cccs1	n	u	n	34	40	n
COc1ccc(C(=O)N/N=C/c2sc3ccccc3c2O)cc1	u	n	n	116	40	n
Cc1ccc(NC(=O)CNc2ccc(OC(C)C)cc2)cc1	n	n	n	n	16	n
CCCOc1ccc(/C=N/n2nnnc2N)cc1OC	n	n	n	n	n	n
COc1cccc(NC(=O)c2cccc(Cl)c2)c1	u	x	x	x	x	n
O=C(OCc1cc(=O)n2c(n1)sc1ccccc12)c1ccc(O)cc1	n	n	n	n	35.8	n
SMILES	RE007 growth inh	LmPK inh	FBPA Giardia inh	Shiga toxin inh	CHX counter	TbPYK inhibitor
Cc1cc(=O)[nH]c2nnc(SCc3cccc(C(F)(F)F)c3)n12	x	x	x	x	x	n
Nc1nc(SCc2ccc(Br)cc2)n[nH]1	n	n	n	53	27	n
COc1cccc(C=NNC(=O)CCCC(=O)NN=Cc2cccc(OC)c2)c1	n	x	x	x	x	n
COc1ccc(-c2csc(C)n2)cc1	n	n	n	56.0	30.7	n
CC(=O)Nc1cccc(NC(=O)Cc2csc(COc3cccc(C)c3)n2)c1	x	x	x	x	x	n
CC1CCCN(C(=O)CSc2nc3ccccc3o2)C1 (configuration not stated)	n	n	n	60.6	n	n
Cc1ccc(S(=O)(=O)NN=Cc2ccc(N3CCOCC3)cc2)cc1[N+](=O)[O-]	n	x	x	x	x	n
